Data as given in ChEMBL document CHEMBL3988442, “University of Dundee, Small-Polar-MMV Screening Library” (2021).
About 900 (1.7%) of roughly 53,000 compounds showed an effect of 50% or more. Shown is part of a subset that was picked to be rich in strong results.

tested on: Mycobacterium tuberculosis; experiment: Cornell - Phenotypic assay to identify agents that inhibit growth of Mycobacterium tuberculosis; type: functional; design: scale not given: direction of the effect not stated beside the values; settings: 10 mM as filed; unlikely as a test dose

Row | SMILES | Percent Effect [%]
1 | Cc1cccc(CNC(=O)NCC2CCN(Cc3ncc[nH]3)C2)c1 (stereo not drawn) | 26.47
2 | O=C(NCCc1cccc(Cl)c1)C1CCOCC1 | 10.9
3 | O=C(NCCCn1ccnc1)N1CCN(c2cccs2)CC1 | 78.28
4 | Cc1ccc(-c2cc(C(=O)NCCC3=CCCCC3)[nH]n2)o1 | 52.86
5 | CC1CCN(c2ncc(-c3ccccc3F)c(-c3nccn3C)n2)CC1 | -10.24
6 | CCc1noc(CN(Cc2cccs2)CC2CCCO2)n1 (stereo not drawn) | -2.113
7 | Cc1cccc2c1CCN(c1cc(N3CCCC3CO)ncn1)C2 (stereo not drawn) | 67.12
8 | O=C(O)C(F)(F)F.c1coc(CN2CCc3nnc(COc4cncnc4)n3CC2)c1 | 21.79
9 | O=C1CC(c2ccccc2)C2(CCN(Cc3ccccn3)CC2)N1 (stereo not drawn) | 1.787
10 | COc1ccc(NC(=O)Cn2c(=O)nc(N)c3cc(C)sc32)cc1 | 0.3474
11 | Cc1nc(-c2cccc(N3CCC(N4CCCC(C#N)C4)CC3)c2)cs1 (stereo not drawn) | 11.96
12 | COCC(=O)NC[C@]1(O)CN(Cc2ccc3c(c2)OCCO3)C[C@H]1O | 24.95
13 | Nc1nnc(CCNC(=O)c2cccc(C3CCCNC3)c2)s1 (stereo not drawn) | 4.454
14 | Cn1nccc1-c1ncc(-c2cc(C(=O)O)n(CC3CC3)c2)cn1 | -21.93
15 | CC(C)(NC(=O)c1coc(COc2cccc(F)c2)n1)C(N)=O | 8.84
16 | Nc1nnc(SCC(=O)c2cc3c(cc2Cl)NC(=O)C3)s1 | 9.185
17 | CC(=O)NCCC1CCCCN1S(=O)(=O)c1cccc(Cl)c1 (stereo not drawn) | -47.8
18 | Cl.O=C(NCCn1nc(C2CCNC2)c2cccnc21)C1CC1 (stereo not drawn) | -8.257
19 | Cn1c(CN2CCN(CC3CCCO3)CC2)nc2ccccc21 (stereo not drawn) | 22.41
20 | O=S(=O)(N1CCCCC1)N1CCC(Oc2cnccn2)CC1 | 20.22
21 | CN(C)c1ncccc1CNC(=O)CCNc1ncccn1 | 29.98
22 | O=C(NCC(O)c1ccsc1)c1sccc1OC(F)F (stereo not drawn) | 14.09

Row | SMILES | Percent Effect [%]
23 | Cc1nnc(C(C)N2CCc3[nH]c4ccc(Cl)cc4c3C2)o1 (stereo not drawn) | 34.8
24 | COCCOc1ccc(Cl)c(C(=O)N2CCN(CCO)CC2)n1 | -16.9
25 | Cn1cc(-c2c(C#N)c(N)nc3c2CCc2[nH]ccc2-3)cc1C#N | 1.934
26 | CSCC[C@H](NC(=O)CCn1ccc2c(Cl)cccc21)C(=O)O | 15.96
27 | Cl.NCCc1cn(Cc2ccccn2)c2ccccc12 | -5.41
28 | COc1cccc(CN2CCCC(Cn3nc(C)nc3C)C2)c1 (stereo not drawn) | 16.57
29 | CCCc1cncnc1N1CCC(NCc2ccc(O)cc2)CC1 | 28.01
30 | NC(=O)c1c(-c2ccc(Cl)cc2)csc1NC(=O)CCC(=O)O | -1.119
31 | CCn1cc(CN2C[C@@H]3CCCN3C[C@H]2CCSC)c(C)n1 | -15.91
32 | Cc1ccc(C#N)c(N2CC(C)(C)[C@@](C)(O)C2)n1 | 10.2
33 | O=C(Nc1cccnc1-n1cc(Br)cn1)C1CCCC1 | -1.816
34 | CC(CN1CCOCC1)NC(=O)NCc1cccs1 (stereo not drawn) | -17.54
35 | Cc1nc(C)c(C(=O)N2CCc3nnc(C4CCCCN4C)n3CC2)s1 (stereo not drawn) | 54.31
36 | CCSCCNc1cc(C)nc2c(C)c(C)nn12 | 75.01
37 | CCN(CCn1c(=O)oc2ccccc21)CC1CCOCC1 | 48
38 | CCCc1nc(N2CCSCC2)c2c(n1)c(C)nn2CC | 16.49
39 | CC(C)N1CCCC(c2cc(C(F)(F)F)nc3nccn23)C1 (stereo not drawn) | 55.76
40 | CCc1nnc2n1CCN(C(=O)CN(C)C1CC1)C2 | -12.51
41 | CC(C)(C)c1cc(NC(=O)NCCc2nnc3n2CCC3)c(C#N)s1 | 18.93
42 | Cc1ccc(CN2CCN(CC(=O)Nc3ccc4nsnc4c3)CC2)o1 | 54.44
43 | Cc1[nH]ncc1CCCNC(=O)Nc1ccc2c(c1)OC1(CCCC1)O2 | 72.51
44 | COc1ccc2c3c1CN(C(C)=O)CC3=CC(C)(C)CO2 | 9.21

Row | SMILES | Percent Effect [%]
45 | CC(=O)N[C@@H]1CN(Cc2cccs2)C[C@H]1c1ccc(C)o1 | 10.2
46 | Cc1nn(C)c(C)c1CC(=O)N1CCCC(CNS(C)(=O)=O)C1 (stereo not drawn) | -13.44
47 | O=C(c1sccc1-n1cnnn1)N1CCC(Cc2ccccc2)CC1 | 28.81
48 | CCN1CCc2nc(N3CCOCC3)nc(NC(C)C)c2C1 | 16.58
49 | Cc1cnn(CC2CCCN2Cc2nc3ccccc3n2C)c1 (stereo not drawn) | 81.85
50 | CCn1cc2c(n1)CN(Cc1ccc(C)o1)CC2COCC1CC1.O=C(O)C(F)(F)F (stereo not drawn) | 32.3
51 | CN(C)CCN(C)c1ccc(-c2nc(COc3ccccc3)no2)cn1 | 54.95
52 | Cc1ccc(C)c(S(=O)(=O)CCN2CCCC2Cn2cncn2)c1 (stereo not drawn) | 23.02
53 | Cl.c1csc(-c2noc(C3CNC3)n2)c1 | 106.9
54 | Cc1ccc(NS(=O)(=O)c2cnn(-c3ccccc3)c2)c(C(=O)O)c1 | 55.25
55 | CCN(CC)C1CCN(C(=O)NCc2cccc(-n3ccnc3)c2)C1 (stereo not drawn) | 34.25
56 | Cc1cccc(C(=O)NCCNS(=O)(=O)c2cccs2)c1C | 27.49
57 | CC(C)n1nccc1NC(=O)CN1CCc2sccc2C1 | 2.695
58 | Cc1c(-c2cc(C(F)(F)F)nc(N3CCC(N)CC3)n2)cnn1C | 2.397
59 | Cc1cc(C(=O)N2CCN(c3ncc4c(n3)CCOC4)CC2)sc1C | 45.6
60 | CC(C)(C)c1n[nH]cc1CNC1CCC(OCC(F)(F)F)CC1.Cl (stereo not drawn) | -6.883
61 | CCc1nc2ccccc2c(=O)n1CC1(O)CCN(C(=O)COC)CC1.Cl | 10.94
62 | Cc1ccccc1OC1CCN(CC(=O)Nc2c(C)nn(C)c2C)CC1 | 59.98
63 | Cc1cc2c(cc1C)OC1(C=C2)CCN(CC(=O)N2CCOCC2)CC1 | 44.67
64 | Cc1cccc(NC2CCN(C(=O)Nc3cc(F)cc(F)c3)CC2)n1 | -33.08
65 | Cc1csc(Nc2cc(C3CN(c4ccncn4)C3)nc(C)n2)n1 | 23.54
66 | O=C(Nc1nc2c(s1)CCC2)NC1CCCC1 | 34.54

Row | SMILES | Percent Effect [%]
67 | Cc1cc(NS(=O)(=O)c2ccc(Cl)s2)ccc1-n1cccc1C(=O)O | 25.94
68 | Cc1ncsc1C(=O)N1CCc2nnc(C3CCCCN3C)n2CC1 (stereo not drawn) | 8.689
69 | C/N=C1/c2cc3cc(OC)ccc3n2CCN1Cc1ccccc1.Cl | 57.78
70 | CC(=O)Nc1nc(C2CCN(C(C)C)CC2)cs1 | -15.97
71 | CCc1ccc(NC(=O)N2C[C@H]3C[C@H](C(=O)N4CCCC4)[C@@H](C2)O3)cc1 | -25.04
72 | Cc1nccc(C2(C)CCCNC2)n1.Cl.Cl (stereo not drawn) | -29.52
73 | COCCn1ccc2c(NC(=O)c3n[nH]c4c3CCCC4)cccc21 | 70.2
74 | CC(C)CCN1CCN(CC(=O)Nc2ccc3nsnc3c2)CC1 | -1.569
75 | COc1cc(CNC(=O)c2csc(Br)c2)ccn1 | 5.577
76 | Cl.O=C(NC1CCCC1)c1ccnc(C2CCNCC2)c1 | 56.56
77 | Cc1nc(C)n(CC2CCCCN2Cc2cn3ccccc3n2)n1 (stereo not drawn) | -36.82
78 | Cc1ccc(CN(CCCN(C)C)Cc2cnc(N(C)C)nc2)o1.O=C(O)CC(O)(CC(=O)O)C(=O)O | -2.664
79 | COc1cccc(CN2CCC(CO)(Cc3ccc(Cl)cc3)CC2)c1O | 91.19
80 | O=C(NCCc1c[nH]c2ccc(F)cc12)C1(n2cnnn2)CCCCC1 | 65.5
81 | Cc1cnc(NC(=O)c2csc(NCC(C)C)n2)s1 | 60.38
82 | O=C1CCC(C(=O)Nc2ccc(=O)n(Cc3ccccc3Cl)c2)N1 (stereo not drawn) | -13.24
83 | CC(C)NC(=O)C1(Cc2ccccc2-c2ccccc2)CCCNC1 (stereo not drawn) | -4.67
84 | CCSCCNc1nc(-c2ccccn2)nc2c1c(C)nn2C | 51.67
85 | Cc1nn(C)c2nc(NCCCN3CCCC(CO)C3)sc12 (stereo not drawn) | 5.889
86 | CC(C)C[C@@H]1N[C@H](C(=O)NCC2CC2)Cc2c[nH]c3cccc1c23 | 40.17
87 | CN(Cc1cc2cc(F)ccc2[nH]1)C(=O)C1CC(=O)N(C2CCCC2)C1 (stereo not drawn) | 65.9
88 | Fc1ccc(C(NCc2nnc(-c3ccco3)o2)C2CCC2)cc1 (stereo not drawn) | 56.57

Row | SMILES | Percent Effect [%]
89 | CCOc1ccccc1C(=O)NCCC(O)c1ccoc1 (stereo not drawn) | 22.79
90 | Cc1cnn(CC(C)NCc2csc(-c3cccs3)n2)c1 (stereo not drawn) | 3.673
91 | O=C(NCCNc1ncccn1)c1ccc(Br)cc1 | -16.37
92 | CN(C)c1cc(C2CCCNC2)ccn1.Cl.Cl (stereo not drawn) | 40.71
93 | O=S(=O)(Nc1ccc(N2CCOCC2)cn1)c1cccc(F)c1 | 37.01
94 | Cc1cccnc1[C@H](C)Nc1nc(-c2cccnc2)nc2c1CNC2 | 56.46
95 | COc1ccccc1NCC(=O)NCc1scnc1C | 3.418
96 | CCc1c(O)nc(SCC(=O)N(CC)CC)n(C(C)CC)c1=O (stereo not drawn) | 4.731
97 | CN(C)C(=O)CN1C[C@H]2CN(Cc3cccc(F)c3)C(=O)[C@H]2C1.O=C(O)C(F)(F)F | 15.1
98 | CC(C)(C)c1cc(NC(=O)CNC2CCc3ncnn3C2)on1 (stereo not drawn) | -1.762
99 | COCc1nc(C(=O)OCC2CCN(c3ccccc3)C2)cs1 (stereo not drawn) | 17.1
100 | O=C(CCc1cc2n(n1)CCCNC2)NCCS(=O)(=O)N1CCCC1 | -51.2
101 | CCOc1ncccc1CNCc1c(C)nn(C)c1N(C)C | -13.13
102 | COc1ccc(-c2cnc(N)nc2C2CCCNC2)cc1.Cl (stereo not drawn) | 57.74
103 | CNC(=O)[C@@H]1CN(Cc2ccccc2)C[C@H]1C(=O)c1ccc(F)cc1 | 28.54
104 | Cc1cnn(CC2CN(c3ncnc4ccccc34)CCO2)c1 (stereo not drawn) | 29.19
105 | CCCN(CCn1c(=O)oc2ccccc21)CC1CC1 | 69.63
106 | COCCN1CCN(S(=O)(=O)c2ccccc2)Cc2cccnc21.O=C(O)C(F)(F)F | 12.13
107 | Cc1ccc(-c2cc(CN3CCCC(Cn4cncn4)C3)on2)cc1 (stereo not drawn) | 8.833
108 | O=C1NCCN1C(CNS(=O)(=O)C1CC1)Cc1cccc(F)c1 (stereo not drawn) | 21.82
